Common to all, as to assay: DAPPL (digital affinity profiling via proximity ligation, sequencing); 10 mM Tris-HCl pH 7.5, 50 mM NaCl, 1 mM DTT, 4% glycerol, room temperature, 30 min; GST-TFs on glutathione beads, 16-mer random dsDNA library, 0.1% formaldehyde crosslink after washing; high values mean tight binding
One assay has as its target T1, FEV (Homo sapiens, UniProt Q99581 1-238).
T1 sequence: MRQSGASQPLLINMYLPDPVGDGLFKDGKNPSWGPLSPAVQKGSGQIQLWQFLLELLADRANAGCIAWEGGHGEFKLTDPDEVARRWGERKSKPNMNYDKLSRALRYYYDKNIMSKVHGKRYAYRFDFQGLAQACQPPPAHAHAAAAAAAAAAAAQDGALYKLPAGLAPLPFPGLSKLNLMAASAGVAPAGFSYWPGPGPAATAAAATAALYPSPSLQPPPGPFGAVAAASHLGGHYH
The note with it: protein: recombinant; tags: N-terminal GST; dsDNA, one strand shown. In short, it runs like this:
(§1)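 Binding signal is each hexamer's read frequency for a factor divided by its frequency in the tag-only sample. The factors were GST-fused human transcription factors from yeast, captured on glutathione beads, DNA-barcoded and pooled with that sample. Pools were incubated with 200 nmole of a random double-stranded 16-mer DNA library in Tris/NaCl/DTT/glycerol buffer at room temperature for 30 min, then washed, crosslinked with 0.1% formaldehyde, proximity-ligated with BsaI/T4 ligase (1 h, 37 °C), PCR-amplified and sequenced on an Illumina NextSeq500.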

A further assay has as its target ETV5 (Homo sapiens, UniProt P41161 1-510). The note with it: protein: recombinant; tags: N-terminal GST; dsDNA, one strand shown. The essentials: as §1
In a further assay the target is HSF1 (Homo sapiens, UniProt Q00613 1-529). The note with it: protein: recombinant; tags: N-terminal GST; chain copies: 3; dsDNA, one strand shown. The essentials:
as §1

The target in a further assay is T2, SPIC (Homo sapiens, UniProt Q8N5J4 1-248).
T2 sequence: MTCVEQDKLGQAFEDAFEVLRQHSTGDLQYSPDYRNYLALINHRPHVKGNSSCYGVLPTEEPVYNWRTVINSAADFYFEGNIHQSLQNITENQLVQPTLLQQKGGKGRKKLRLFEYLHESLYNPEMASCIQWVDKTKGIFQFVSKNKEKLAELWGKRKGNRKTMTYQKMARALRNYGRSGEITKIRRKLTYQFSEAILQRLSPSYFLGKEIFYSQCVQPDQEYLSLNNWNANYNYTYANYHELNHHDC
The note with it: protein: recombinant; tags: N-terminal GST; dsDNA, one strand shown. The essentials: as §1

In a further assay the target is ELF4 (Homo sapiens, UniProt Q99607 1-663). The following applies: protein: recombinant; tags: N-terminal GST; dsDNA, one strand shown. In short, it runs like this: as §1
Sequence of ELF4 (Q99607 whole entry): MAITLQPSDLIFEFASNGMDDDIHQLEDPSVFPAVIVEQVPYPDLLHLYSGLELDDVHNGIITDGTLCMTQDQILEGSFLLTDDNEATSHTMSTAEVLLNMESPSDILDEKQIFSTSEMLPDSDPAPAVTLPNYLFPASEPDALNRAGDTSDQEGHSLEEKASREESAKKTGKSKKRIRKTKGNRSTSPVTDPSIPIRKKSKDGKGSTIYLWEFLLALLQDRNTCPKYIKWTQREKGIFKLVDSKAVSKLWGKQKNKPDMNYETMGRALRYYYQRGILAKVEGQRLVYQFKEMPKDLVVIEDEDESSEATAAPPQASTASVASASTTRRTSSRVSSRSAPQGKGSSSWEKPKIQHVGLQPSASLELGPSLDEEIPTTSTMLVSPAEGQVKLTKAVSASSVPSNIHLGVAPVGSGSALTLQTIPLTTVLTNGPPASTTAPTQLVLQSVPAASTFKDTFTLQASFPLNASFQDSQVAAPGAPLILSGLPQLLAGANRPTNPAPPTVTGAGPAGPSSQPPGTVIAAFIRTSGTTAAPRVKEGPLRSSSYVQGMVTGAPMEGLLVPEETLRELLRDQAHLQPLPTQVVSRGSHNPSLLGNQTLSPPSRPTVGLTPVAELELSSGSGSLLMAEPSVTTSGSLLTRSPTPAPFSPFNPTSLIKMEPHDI
For a further assay, the target named is T3, ELK4 (Homo sapiens, UniProt P28324-2 1-405).
T3 sequence: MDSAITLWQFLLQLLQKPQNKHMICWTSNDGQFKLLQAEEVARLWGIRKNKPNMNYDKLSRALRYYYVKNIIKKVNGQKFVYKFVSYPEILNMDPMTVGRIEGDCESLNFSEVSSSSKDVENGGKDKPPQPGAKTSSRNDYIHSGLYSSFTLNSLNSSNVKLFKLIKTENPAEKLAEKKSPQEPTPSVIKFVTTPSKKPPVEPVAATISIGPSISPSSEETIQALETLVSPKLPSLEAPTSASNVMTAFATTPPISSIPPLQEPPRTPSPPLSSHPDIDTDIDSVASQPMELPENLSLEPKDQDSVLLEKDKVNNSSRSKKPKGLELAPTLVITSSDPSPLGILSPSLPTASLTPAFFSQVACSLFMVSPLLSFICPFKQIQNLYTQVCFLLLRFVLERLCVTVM
The note with it: protein: recombinant; tags: N-terminal GST; dsDNA, one strand shown. The essentials:
as §1

A further assay addresses T4, ETV2 (Homo sapiens, UniProt O00321 1-342).
T4 sequence: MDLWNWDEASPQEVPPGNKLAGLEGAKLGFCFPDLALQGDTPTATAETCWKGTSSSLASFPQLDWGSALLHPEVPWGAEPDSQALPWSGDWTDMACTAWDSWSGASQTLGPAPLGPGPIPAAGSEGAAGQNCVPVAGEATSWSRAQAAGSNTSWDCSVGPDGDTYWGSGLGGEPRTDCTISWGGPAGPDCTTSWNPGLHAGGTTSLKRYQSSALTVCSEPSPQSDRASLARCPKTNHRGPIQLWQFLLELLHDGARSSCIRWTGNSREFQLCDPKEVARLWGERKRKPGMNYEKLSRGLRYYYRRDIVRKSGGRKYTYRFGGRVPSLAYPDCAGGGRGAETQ
The following applies: protein: recombinant; tags: N-terminal GST; dsDNA, one strand shown. In short, it runs like this:
as §1

Another assay concerns the target T5, ELF3 (Homo sapiens, UniProt P78545 1-371).
T5 sequence: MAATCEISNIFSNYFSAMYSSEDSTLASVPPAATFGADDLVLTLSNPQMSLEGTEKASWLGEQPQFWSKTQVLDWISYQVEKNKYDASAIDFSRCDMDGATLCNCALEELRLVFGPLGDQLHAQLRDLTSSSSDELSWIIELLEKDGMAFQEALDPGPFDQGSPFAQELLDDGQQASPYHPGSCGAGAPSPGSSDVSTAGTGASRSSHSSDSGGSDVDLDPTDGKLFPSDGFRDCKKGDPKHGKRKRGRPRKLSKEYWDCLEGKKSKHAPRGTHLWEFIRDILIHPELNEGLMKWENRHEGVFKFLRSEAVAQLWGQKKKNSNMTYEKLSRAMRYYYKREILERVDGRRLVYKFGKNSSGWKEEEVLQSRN
The note with it: protein: recombinant; tags: N-terminal GST; dsDNA, one strand shown. The essentials:
as §1

The target of another assay is CRX (Homo sapiens, UniProt O43186 1-299). The note with it: protein: recombinant; tags: N-terminal GST; dsDNA, one strand shown. The essentials: as §1
Sequence of CRX (O43186 whole entry): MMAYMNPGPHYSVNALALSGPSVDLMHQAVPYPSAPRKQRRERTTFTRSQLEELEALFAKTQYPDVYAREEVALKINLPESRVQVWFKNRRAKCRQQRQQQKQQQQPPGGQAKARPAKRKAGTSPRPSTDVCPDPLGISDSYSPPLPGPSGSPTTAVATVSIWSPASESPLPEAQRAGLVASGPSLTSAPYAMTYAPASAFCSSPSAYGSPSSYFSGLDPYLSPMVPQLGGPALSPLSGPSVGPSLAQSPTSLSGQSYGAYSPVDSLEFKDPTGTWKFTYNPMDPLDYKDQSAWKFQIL
Another assay has as its target ETV1 (Homo sapiens, UniProt P50549 1-477). The following applies: protein: recombinant; tags: N-terminal GST; dsDNA, one strand shown. In short, it runs like this: as §1
The target of another assay is T6, ERF (Homo sapiens, UniProt P50548 1-548).
T6 sequence: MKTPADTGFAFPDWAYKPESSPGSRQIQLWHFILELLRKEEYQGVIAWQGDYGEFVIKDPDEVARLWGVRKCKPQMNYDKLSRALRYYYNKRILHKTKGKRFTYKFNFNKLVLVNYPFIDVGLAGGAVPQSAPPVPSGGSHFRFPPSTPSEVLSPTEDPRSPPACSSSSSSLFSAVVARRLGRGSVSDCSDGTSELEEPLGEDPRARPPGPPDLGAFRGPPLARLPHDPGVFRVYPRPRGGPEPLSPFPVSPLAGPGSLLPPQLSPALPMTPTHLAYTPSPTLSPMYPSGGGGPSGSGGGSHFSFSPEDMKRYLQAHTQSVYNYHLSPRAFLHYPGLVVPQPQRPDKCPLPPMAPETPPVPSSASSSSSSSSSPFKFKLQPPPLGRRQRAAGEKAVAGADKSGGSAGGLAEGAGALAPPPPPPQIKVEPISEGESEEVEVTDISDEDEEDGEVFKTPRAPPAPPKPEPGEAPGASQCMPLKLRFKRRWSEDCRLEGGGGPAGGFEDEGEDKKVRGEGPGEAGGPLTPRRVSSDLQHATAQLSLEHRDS
The note with it: protein: recombinant; tags: N-terminal GST; dsDNA, one strand shown. In short, it runs like this:
as §1

Another assay concerns the target T7, ETV3L (Homo sapiens, UniProt Q6ZN32 1-361).
T7 sequence: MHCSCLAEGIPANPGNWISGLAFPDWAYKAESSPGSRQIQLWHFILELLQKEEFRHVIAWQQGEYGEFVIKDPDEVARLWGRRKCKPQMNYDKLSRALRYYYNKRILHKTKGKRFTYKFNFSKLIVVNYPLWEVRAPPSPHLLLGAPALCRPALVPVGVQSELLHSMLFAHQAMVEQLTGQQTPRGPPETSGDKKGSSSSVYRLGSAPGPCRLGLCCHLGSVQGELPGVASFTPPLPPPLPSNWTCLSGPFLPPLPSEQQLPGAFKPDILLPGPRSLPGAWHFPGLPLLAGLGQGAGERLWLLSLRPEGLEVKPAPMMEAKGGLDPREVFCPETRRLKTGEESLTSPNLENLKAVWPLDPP
The note with it: protein: recombinant; tags: N-terminal GST; dsDNA, one strand shown. The essentials: as §1

The target in another assay is T8, ETS2 (Homo sapiens, UniProt P15036 1-469).
T8 sequence: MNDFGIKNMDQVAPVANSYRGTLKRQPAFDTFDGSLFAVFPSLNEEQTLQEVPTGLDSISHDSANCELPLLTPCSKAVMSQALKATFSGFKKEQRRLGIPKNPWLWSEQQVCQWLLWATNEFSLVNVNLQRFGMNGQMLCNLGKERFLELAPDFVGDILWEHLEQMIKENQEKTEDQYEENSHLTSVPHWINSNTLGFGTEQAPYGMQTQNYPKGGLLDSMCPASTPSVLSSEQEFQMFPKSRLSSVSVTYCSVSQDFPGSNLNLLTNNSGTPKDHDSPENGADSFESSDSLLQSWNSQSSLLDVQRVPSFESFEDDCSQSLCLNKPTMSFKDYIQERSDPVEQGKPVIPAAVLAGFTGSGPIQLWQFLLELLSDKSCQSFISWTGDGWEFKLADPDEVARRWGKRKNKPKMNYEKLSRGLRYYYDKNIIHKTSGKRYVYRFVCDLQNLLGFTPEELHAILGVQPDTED
The note with it: protein: recombinant; tags: N-terminal GST; dsDNA, one strand shown. In short, it runs like this: as §1

The next assay has as its target T9, SPDEF (Homo sapiens, UniProt O95238 1-335).
T9 sequence: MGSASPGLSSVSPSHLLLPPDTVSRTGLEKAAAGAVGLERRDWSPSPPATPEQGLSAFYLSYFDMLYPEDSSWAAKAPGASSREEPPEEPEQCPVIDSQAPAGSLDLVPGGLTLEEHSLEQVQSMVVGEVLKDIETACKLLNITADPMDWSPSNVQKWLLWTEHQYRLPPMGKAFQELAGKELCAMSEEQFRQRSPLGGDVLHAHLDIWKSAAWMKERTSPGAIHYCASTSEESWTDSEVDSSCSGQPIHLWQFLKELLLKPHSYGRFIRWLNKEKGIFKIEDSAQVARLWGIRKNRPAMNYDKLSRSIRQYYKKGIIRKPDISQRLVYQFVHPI
The following applies: protein: recombinant; tags: N-terminal GST; dsDNA, one strand shown. In short, it runs like this:
as §1

Another assay addresses T10, ETV7 (Homo sapiens, UniProt Q9Y603 1-341).
T10 sequence: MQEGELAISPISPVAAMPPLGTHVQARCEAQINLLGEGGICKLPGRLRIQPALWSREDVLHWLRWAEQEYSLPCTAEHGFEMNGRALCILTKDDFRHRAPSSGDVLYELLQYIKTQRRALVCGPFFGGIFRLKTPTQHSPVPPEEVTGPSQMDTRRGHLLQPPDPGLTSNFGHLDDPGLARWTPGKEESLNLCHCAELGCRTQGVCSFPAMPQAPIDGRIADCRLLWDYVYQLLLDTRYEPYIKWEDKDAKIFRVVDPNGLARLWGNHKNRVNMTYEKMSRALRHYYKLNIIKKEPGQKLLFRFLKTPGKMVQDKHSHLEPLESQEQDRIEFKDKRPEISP
The note with it: protein: recombinant; tags: N-terminal GST; dsDNA, one strand shown. The essentials: as §1

For another assay, the target named is T11, ELF5 (Homo sapiens, UniProt Q9UKW6-2 1-255).
T11 sequence: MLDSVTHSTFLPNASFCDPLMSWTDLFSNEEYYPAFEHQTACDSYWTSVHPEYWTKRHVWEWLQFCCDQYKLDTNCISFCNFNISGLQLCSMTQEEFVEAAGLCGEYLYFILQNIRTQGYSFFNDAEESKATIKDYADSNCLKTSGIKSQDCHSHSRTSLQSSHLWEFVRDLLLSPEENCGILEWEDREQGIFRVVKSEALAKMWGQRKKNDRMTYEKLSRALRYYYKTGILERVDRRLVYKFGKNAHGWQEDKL
The note with it: protein: recombinant; tags: N-terminal GST; dsDNA, one strand shown. The essentials:
as §1

The target of another assay is T12, ETV3 (Homo sapiens, UniProt P41162-2 1-143).
T12 sequence: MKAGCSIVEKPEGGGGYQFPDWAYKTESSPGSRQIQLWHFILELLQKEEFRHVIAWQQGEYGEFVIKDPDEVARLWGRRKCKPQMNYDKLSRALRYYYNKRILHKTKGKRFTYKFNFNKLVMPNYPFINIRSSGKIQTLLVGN
The note with it: protein: recombinant; tags: N-terminal GST; dsDNA, one strand shown. The essentials: as §1

The next assay deals with ETV6 (Homo sapiens, UniProt P41212 1-452). The following applies: protein: recombinant; tags: N-terminal GST; dsDNA, one strand shown. In short, it runs like this:
as §1

Here are results for one sequence from PMC7862700, “An all-to-all approach to the identification of sequence-specific readers for epigenetic DNA modifications on cytosine”.

Sequence of ETV1 (P50549 whole entry): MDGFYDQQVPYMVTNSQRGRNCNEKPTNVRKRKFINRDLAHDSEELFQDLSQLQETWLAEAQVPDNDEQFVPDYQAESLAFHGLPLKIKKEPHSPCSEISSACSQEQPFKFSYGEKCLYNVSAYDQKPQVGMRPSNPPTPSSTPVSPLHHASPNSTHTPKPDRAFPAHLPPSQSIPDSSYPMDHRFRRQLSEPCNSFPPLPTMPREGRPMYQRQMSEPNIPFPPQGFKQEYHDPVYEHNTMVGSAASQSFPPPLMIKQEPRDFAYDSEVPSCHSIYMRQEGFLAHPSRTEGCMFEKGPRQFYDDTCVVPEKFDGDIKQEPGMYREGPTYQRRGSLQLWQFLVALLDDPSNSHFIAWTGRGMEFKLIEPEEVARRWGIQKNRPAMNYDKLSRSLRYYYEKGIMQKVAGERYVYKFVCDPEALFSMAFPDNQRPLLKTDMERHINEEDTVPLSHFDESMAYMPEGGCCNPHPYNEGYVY
Sequence of ETV5 (P41161 whole entry): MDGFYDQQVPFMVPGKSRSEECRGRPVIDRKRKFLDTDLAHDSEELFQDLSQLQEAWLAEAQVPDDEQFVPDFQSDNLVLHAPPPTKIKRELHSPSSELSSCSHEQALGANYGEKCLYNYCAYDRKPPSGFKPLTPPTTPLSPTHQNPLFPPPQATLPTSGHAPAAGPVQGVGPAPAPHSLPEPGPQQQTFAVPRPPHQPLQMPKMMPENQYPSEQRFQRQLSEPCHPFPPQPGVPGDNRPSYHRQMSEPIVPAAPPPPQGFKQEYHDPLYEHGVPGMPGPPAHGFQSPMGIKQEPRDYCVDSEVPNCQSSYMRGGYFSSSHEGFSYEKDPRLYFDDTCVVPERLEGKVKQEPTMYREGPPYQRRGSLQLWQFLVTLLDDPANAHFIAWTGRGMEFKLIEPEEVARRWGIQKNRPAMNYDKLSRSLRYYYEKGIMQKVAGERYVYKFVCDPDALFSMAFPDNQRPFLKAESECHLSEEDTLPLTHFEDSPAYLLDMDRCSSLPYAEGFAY
Sequence of ETV6 (P41212 whole entry): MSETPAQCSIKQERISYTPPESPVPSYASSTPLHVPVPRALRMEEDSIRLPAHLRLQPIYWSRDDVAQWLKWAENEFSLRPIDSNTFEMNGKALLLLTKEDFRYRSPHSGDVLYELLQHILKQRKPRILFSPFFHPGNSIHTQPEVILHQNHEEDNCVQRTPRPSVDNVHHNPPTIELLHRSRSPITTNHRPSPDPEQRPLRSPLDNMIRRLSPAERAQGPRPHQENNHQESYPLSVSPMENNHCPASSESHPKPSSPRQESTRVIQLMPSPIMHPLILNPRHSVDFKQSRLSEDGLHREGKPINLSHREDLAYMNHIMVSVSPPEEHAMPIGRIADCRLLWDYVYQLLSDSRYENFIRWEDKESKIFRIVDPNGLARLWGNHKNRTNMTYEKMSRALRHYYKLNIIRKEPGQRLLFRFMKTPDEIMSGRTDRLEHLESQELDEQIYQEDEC
Sequence of HSF1 (Q00613 whole entry): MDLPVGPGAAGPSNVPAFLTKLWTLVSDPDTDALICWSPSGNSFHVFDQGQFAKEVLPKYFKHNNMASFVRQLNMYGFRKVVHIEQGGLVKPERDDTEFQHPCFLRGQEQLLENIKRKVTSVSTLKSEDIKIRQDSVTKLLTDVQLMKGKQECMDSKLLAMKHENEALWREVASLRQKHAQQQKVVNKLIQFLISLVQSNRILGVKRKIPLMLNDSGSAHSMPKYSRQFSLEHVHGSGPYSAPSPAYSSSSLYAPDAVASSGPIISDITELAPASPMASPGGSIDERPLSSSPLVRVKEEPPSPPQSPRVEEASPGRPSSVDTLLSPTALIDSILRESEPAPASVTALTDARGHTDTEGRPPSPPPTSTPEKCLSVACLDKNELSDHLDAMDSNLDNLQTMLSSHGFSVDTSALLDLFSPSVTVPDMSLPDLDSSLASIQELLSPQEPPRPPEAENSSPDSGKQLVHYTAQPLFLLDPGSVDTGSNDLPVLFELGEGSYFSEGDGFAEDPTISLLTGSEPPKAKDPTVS

For CTCTGT, the binding signal was 1.39 fold enrichment (6-mer frequency, TF over GST control) in the assay with FEV; 1.42 fold enrichment (6-mer frequency, TF over GST control) with ETV5; 1.15 fold enrichment (6-mer frequency, TF over GST control) with HSF1; 1.5 fold enrichment (6-mer frequency, TF over GST control) with SPIC; 1.33 fold enrichment (6-mer frequency, TF over GST control) in the assay with ELF4; 1.5 fold enrichment (6-mer frequency, TF over GST control) with ELK4. Further, the binding signal is 1.39 fold enrichment (6-mer frequency, TF over GST control) with ETV2; 1.4 fold enrichment (6-mer frequency, TF over GST control) in the assay with ELF3; 1.18 fold enrichment (6-mer frequency, TF over GST control) with CRX; 1.43 fold enrichment (6-mer frequency, TF over GST control) with ETV1; 1.5 fold enrichment (6-mer frequency, TF over GST control) with ERF; 1.33 fold enrichment (6-mer frequency, TF over GST control) in the assay with ETV3L. In addition, the binding signal was 1.5 fold enrichment (6-mer frequency, TF over GST control) in the assay with ETS2; 1.45 fold enrichment (6-mer frequency, TF over GST control) with SPDEF; 1.43 fold enrichment (6-mer frequency, TF over GST control) in the assay with ETV7; 1.37 fold enrichment (6-mer frequency, TF over GST control) with ELF5; 1.43 fold enrichment (6-mer frequency, TF over GST control) with ETV3; 1.44 fold enrichment (6-mer frequency, TF over GST control) in the assay with ETV6.
